Out of some 16,000 compounds screened, about 5,100 (32%) were called active. Inconclusive results (about 25%) are left out. The call rests on the fitted dose curve; in most records, active means well fitted curve in the direction sought with a large enough effect; inconclusive means small, poorly fitted or top-dose-only effect, or effect the other way; inactive means no such curve, though single readings can be large or run the other way. This is one part of the list.
On the % scale 0 is the no-effect control and ±100 the full control effect.

Sequence of Cytochrome P450 3A4 (Homo sapiens) (P08684 whole entry, looked up): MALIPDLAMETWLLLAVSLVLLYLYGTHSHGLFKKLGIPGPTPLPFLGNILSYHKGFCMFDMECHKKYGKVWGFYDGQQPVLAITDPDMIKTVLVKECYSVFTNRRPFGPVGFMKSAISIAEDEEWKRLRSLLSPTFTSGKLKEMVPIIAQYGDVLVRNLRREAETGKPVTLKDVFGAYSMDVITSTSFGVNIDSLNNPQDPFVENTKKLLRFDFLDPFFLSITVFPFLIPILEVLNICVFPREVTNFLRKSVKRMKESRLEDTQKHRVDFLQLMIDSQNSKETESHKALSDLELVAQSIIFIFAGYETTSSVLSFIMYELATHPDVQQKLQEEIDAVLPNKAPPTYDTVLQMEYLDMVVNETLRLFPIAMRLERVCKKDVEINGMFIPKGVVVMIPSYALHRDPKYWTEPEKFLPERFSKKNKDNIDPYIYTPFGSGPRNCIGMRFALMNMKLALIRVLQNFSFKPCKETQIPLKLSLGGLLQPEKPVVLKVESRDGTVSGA

In the experiment the target is Cytochrome P450 3A4 (Homo sapiens) (UniProt P08684). As to the kind of experiment: Cytochrome panel assay with activity outcomes. Particulars: recombinant CYP, pro-luciferin dealkylation, luminescence, p450-cyp3a4; series mostly up to 57.1 µM; activity, negative = inhibition: at the top concentration. The protocol:
The P450 gene superfamily is involved in the metabolism and clearance of xenobiotics. This assay used various human CYP P450 isozymes to measure the dealkylation of various pro-luciferin substrates to luciferin. The luciferin is then measured by luminescence after the addition of a luciferase detection reagent. Pro-luciferin substrate concentration in the assay was equal to its KM for its CYP P450 isozyme. Inhibitors and some substrates limit the production of luciferin, and decrease measured luminescence.
NCGC Assay Protocol Summary:
1, Reagent, 2 uL, Isozyme and Pro-Luciferin
2, Library compounds, 23 nl, 40 uM to 0.24 nM dilution series
3, Controls, 23 nl, Isozyme specific inhibitor
4, Reagent, 2 uL, NADPH regeneration solution
5, Incubation time, 60 min, Isozyme specific temperature
6, Reagent, 4ul, Detection reagent
7, Incubation time, 20 min, Isozyme specific temperature
8, Detection, 1 sec, ViewLux luminescent read
The luciferase-based P450-GloTM Screening Systems were obtained from Promega (Madison, WI) for CYP 1A2 (V9770), CYP 2C9 (V9790), CYP2 C19 (V9880), CYP 2D6 (V9890), and CYP 3A4 Luciferin-PPXE (V9910) and were adapted for 1,536-well microplates and an automated protocol. The control compounds furafylline for 1A2 (F124), sulfaphenazole for CYP 2C9 (S0758), ketoconazole for CYP 2C19 (K1003), quinidine for 2D6 (Q3625), and ketoconazole for 3A4 (K1003) were purchased from Sigma Aldrich (St. Louis, MO). Recombinant P450 enzymes were obtained from baculovirus constructs expressed in insect cells (BD/Gentest).
Medium-binding white solid Kalypsys plates used. Mixtures kept on ice. 1A2: 10 nM 1A2, 100 uM Luc-ME, 100 mM KPO4; 2C9: 10 nM 2C9, 100 uM Luc-H, 25 mM KPO4; 2C19: 5 nM 2C19, 10 uM Luc-H EGE, 50 mM KPO4; 2D6: 5 nM 2D6, 30 uM Luc-ME EGE, 100 mM KPO4; 3A4: 10 nM, 25 uM Luc-PPXE. All amounts are reflected in their final concentration, working concentration is 2x.
NADPH regeneration solution: 1.3 mM NADP+, 3.3 mM glucose-6-phosphate, 3.3 mM MgCl2, 0.4 U/mL glucose-6-phosphate dehydrogenase for all isozymes, 200 mM KPO4 for 3A4. Mixture prepared at RT but kept on ice during automated run.
RT incubation in auxilliary plate hotel for 1A2, 2D6, and 3A4; 37C for 2C9 and 2C19.
Keywords: P450, CYP1A2, CYP2C19, CYP2C9, CYP2D6, CYP3A4, Luciferase, MLSMR, MLSCN, NIH Roadmap, qHTS, NCGC
For orientation: AC50 means the concentration giving half of the maximal activity seen. Take `CC1(C)CCC2=C(O1)c1ccccc1C(=O)C2=O`: the half-maximal activity concentration (AC50) was 15.8 µM (active).

On to `C/C(=C\C=C/[C@@H](C)C(=O)O)[C@H]1CN[C@H](C(=O)O)[C@@H]1CC(=O)O`, for which the “activity, negative = inhibition” value is -6.56% (inactive).

Regarding `O=C(O)c1cc(N=Nc2ccc([As](=O)(O)O)cc2)ccc1O`, the “activity, negative = inhibition” value was 1.38% [at 11.4 µM] (inactive).

Regarding `CSC([N-]/N=C/c1cccc(C)n1)=[S]=[Cu].CS[C@H]([S-])[N-]/N=C/c1cccc(C)n1`, the AC50 is 3.98 µM (active).

For the compound `NNC(=O)c1ccc(O)cc1`, the AC50 was 5.01 µM (active).

In the case of `Cc1nc2ccccc2c(=O)n1-n1cnnc1`, the “activity, negative = inhibition” value was -13.4% (inactive).

With `CC(C)C(=O)CP(=O)(O)O`, the activity, negative = inhibition is 2.74% [at 11.4 µM] (inactive).

For `COc1cc2c3cc1Oc1c(O)c(OC)cc4c1[C@@H](Cc1ccc(cc1)Oc1cc(ccc1O)C[C@H]3N(C)CC2)N(C)CC4`, the activity, negative = inhibition is -12.1% [at 11.4 µM] (inactive).

Consider `CC(C)=C[C@H]1[C@@H](C(=O)OCc2cc3c(cc2Cl)OCO3)C1(C)C`, for which the AC50 was 0.316 µM (active).

In the case of `CCCN[C@@H]1CCc2c(OC)cccc2[C@@H]1C`, the “activity, negative = inhibition” value is -22.1% (inactive).

Consider `C[N+]1([O-])[C@H]2CC[C@H]1CC(OC(=O)[C@@H](CO)c1ccccc1)C2` (stereo partly specified), for which the activity, negative = inhibition is -2.26% [at 11.4 µM] (inactive).

Take `CN(C)C(=O)Oc1ccc[n+](C)c1`: the “activity, negative = inhibition” value is 0.854% (inactive).

`Cc1ccc(C2(c3ccc(C)c(O)c3C)CCN(C)CC2)c(C)c1O`: the “activity, negative = inhibition” value is -1.39% [at 11.4 µM] (inactive).

Take `C=C(C)[C@H]1CN[C@H](C(=O)O)[C@@H]1CC(=O)O`: the “activity, negative = inhibition” value is -13.9% (inactive).

Take `CCOC(=O)N(c1ccccc1)P1(=S)OCCO1`: the activity, negative = inhibition was -25.1% [at 11.4 µM] (inactive).

Consider `COC1=C(C)C(=O)c2c(c(COC(N)=O)c3n2C[C@@H]2[C@@H]3N2C)C1=O` (stereo partly specified), for which the activity, negative = inhibition is -20.6% [at 11.4 µM] (inactive).

Consider `CCNC(=O)O/N=C(\C)c1sc(-c2ccccc2)nc1C`, for which the “activity, negative = inhibition” value is -25.9% (inactive).

`O=[N+]([O-])c1cc(-c2ccc([As](=O)(O)O)cc2)ccc1[As](=O)(O)O`: the activity, negative = inhibition was 9.09% [at 11.4 µM] (inactive).

On to `NS(=O)(=O)c1cc([C@@]2(O)NC(=O)c3ccccc32)ccc1Cl`, for which the “activity, negative = inhibition” value is -2.87% [at 25.6 µM] (inactive).

For the compound `O=P(c1ccccc1)(c1ccccc1)N1CC2(CC2)CC(O)(c2ccccc2)C1` (stereo unspecified), the “activity, negative = inhibition” value was 1.88% (inactive).

As to `C[C@]12CC[C@@H]3C(=CCc4cc(O)ccc43)[C@@H]1CCC2=O`, the AC50 was 10 µM (active).

Consider `CN1Cc2c(ccc3c2OCO3)[C@@H]2[C@@H](O)Cc3cc4c(cc3[C@@H]21)OCO4`, for which the AC50 is 5.01 µM (active).

For `CC[N+](CC)(CCNC(=O)C(=O)NCC[N+](CC)(CC)Cc1ccccc1Cl)Cc1ccccc1Cl`, the “activity, negative = inhibition” value is -14.7% (inactive).

On to `C=Cn1ccnc1P(=S)(c1nccn1C=C)C1CCCCC1`, for which the AC50 is 1.26 µM (active).

On to `CC1=NCCc2c1[nH]c1cc(O)ccc21`, for which the activity, negative = inhibition was -15.3% [at 25.6 µM] (inactive).

Consider `CC(C)(C)c1cc(C=C(C#N)C#N)cc(C(C)(C)C)c1O`, for which the half-maximal activity concentration (AC50) was 3.16 µM (active).

Consider `CN1[C@@H]2CC[C@H]1CC(OC(=O)c1cc(Cl)cc(Cl)c1)C2` (stereo partly specified), for which the “activity, negative = inhibition” value was -16.8% (inactive).

Take `CC1=C(C)[N+](=O)C2(O)CCCCC2(C)N1[O-]` (stereo unspecified): the “activity, negative = inhibition” value was -0.437% (inactive).

Turning to `c1csc(CN2CCCC3(CCNCC3)C2)n1`, the “activity, negative = inhibition” value is -39.5% (inactive).

`OC(c1ccccc1)(c1ccccc1)C1CCCN1` (stereo unspecified): the activity, negative = inhibition is -2.76% [at 2.29 µM] (inactive).

As for `CCn1cnc2c(Nc3cccc(Cl)c3)nc(N[C@@H]3CCCC[C@H]3N)nc21`, the AC50 is 12.6 µM (active).

For `Nc1nc(N)c(N=Nc2ccc([As](=O)(O)O)c(O)c2)c(N)n1`, the activity, negative = inhibition is 7% [at 11.4 µM] (inactive).

Regarding `[N-]=[N+]=CC(=O)CC[C@H](N)C(=O)O`, the activity, negative = inhibition was -9.62% [at 11.4 µM] (inactive).

Take `COc1ccc(Cn2c(N)c(C(=O)NCc3ccco3)c3nc4ccccc4nc32)cc1`: the AC50 is 11.2 µM (active).

Take `O=C1NCN(c2ccccc2)C12CCN(CCCOc1ccc(F)cc1)CC2`: the “activity, negative = inhibition” value was 18.9% (inactive).

`c1ccc(CCN2CCCCCC2)nc1`: the activity, negative = inhibition was -14.2% [at 11.4 µM] (inactive).

Turning to `c1ccc(CN2CCN(Cc3ccc4c(c3)OCCO4)CC2)cc1`, the activity, negative = inhibition is -16.2% [at 11.4 µM] (inactive).

Consider `C[C@@H]1CC[C@@H]2N(C1)C[C@H]1[C@@](O)([C@H](O)C[C@]3(O)[C@H]4CC[C@H]5[C@]6(O)O[C@]4(C[C@]13O)[C@@]5(C)CC[C@@H]6O)[C@@]2(C)O`, for which the “activity, negative = inhibition” value is -1.62% [at 11.4 µM] (inactive).

Consider `COCCNC(=S)N1C2CCC1CC(NC(=O)NC13CC4CC(CC(C4)C1)C3)C2` (stereo unspecified), for which the AC50 is 3.16 µM (active).

For the compound `CCC1C(=O)OCC1Cc1cncn1C` (stereo unspecified), the AC50 is 15.8 µM (active).

Regarding `COc1ccccc1CC1C(=O)C2CCN1CC2` (stereo unspecified), the “activity, negative = inhibition” value was -15.5% (inactive).

Consider `CCOP(=O)(OCC)C(NC(C)=O)C(Cl)(Cl)Cl` (stereo unspecified), for which the “activity, negative = inhibition” value was -11.2% (inactive).

On to `CC(=O)OCC1=C(C(=O)O)N2C(=O)[C@@H](N)[C@@H]2SC1`, for which the activity, negative = inhibition is -8.51% [at 25.6 µM] (inactive).

Regarding `O=C(O)CS(=O)(=O)C(c1ccccc1)c1ccccc1`, the activity, negative = inhibition was 2.64% [at 11.4 µM] (inactive).

On to `CCCN(CCC)CCc1c[nH]c2ccc(C(N)=O)cc12`, for which the “activity, negative = inhibition” value was 11.3% (inactive).

Turning to `Cc1ncsc1CCCl`, the “activity, negative = inhibition” value is 6.86% (inactive).

These data come from PubChem BioAssay AID1851 (National Center for Advancing Translational Sciences (NCATS), 2009).
